From PubChem BioAssay
Calls of active or inactive are those of the source.

Key:
[1] = test system: Human papillomavirus type 1a protein E7 (residues 44-93); experiment: HPV1a E7 fragment binders on microarrays, primary screen, biochemical, small-molecule microarray, residues 44-93, 635 nm fluorescence (AID 1108); conditions: small-molecule microarray binding, fluorescence 635 nm; higher = more signal;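 further: E7 fragment applied at 1 µg/mL in TBST for 1 h at 4 C; score combines spot fluorescence with its signal to noise ratio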
[2] = modulators of HCV replicon luciferase signal, primary screen, HCV replication inhibitor project, Huh7 cells, luciferase reporter (AID 1109); conditions: 48 h, higher = more signal;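 further: huh7 hepatoma cells harbouring a luciferase neomycin HCV replicon reporter; luciferase luminescence as measure of HCV replicon replication; test concentration not given here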
[3] = target: Left-right determination factor 2 (Homo sapiens) (UniProt O00292); experiment: LEFTY2 binders on small-molecule microarrays, primary screen, biochemical, small-molecule microarray, 635 nm fluorescence scan (AID 1110); conditions: LEFTY2 binding, higher = more signal
[4] = target: Calmodulin-1 (Homo sapiens) (UniProt P0DP23); experiment: CALM1 binders on microarrays, EGTA buffer, profiling panel, biochemical, small-molecule microarray, Cy5-labelled CALM1 (AID 1111); conditions: Cy5-CALM1 binding fluorescence, higher = more signal;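 further: labelled calmodulin applied in Tris saline Tween buffer holding calcium plus EGTA and DTT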
[5] = target: Calmodulin-1 (Homo sapiens) (UniProt P0DP23); experiment: calcium-bound CALM1 binders on microarrays, profiling panel, artefact control for SMM control-protein annotation, biochemical, small-molecule microarray, Cy5-labelled CALM1, plus calcium (AID 1112); conditions: Cy5-CALM1 binding fluorescence, higher = more signal;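 further: score merges spot fluorescence with signal to noise from triplicate slides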
[6] = small-molecule microarray binders of probe aWnt5a, primary screen, biochemical, biotinylated probe, 635/667 nm fluorescence (AID 1113); conditions: higher = more signal;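 further: score merges 667 nm fluorescence intensity with signal-to-noise per printed feature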
[7] = small-molecule microarray binders of probe aShh, primary screen, biochemical, biotinylated probe, 635/667 nm fluorescence (AID 1114); conditions: higher = more signal;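 further: probe is biotin-labelled aShh protein from a stem cell growth factor screen; measures binding of labelled protein to compounds printed on the slide; score merges feature fluorescence at 667 nm with signal-to-noise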
[8] = small-molecule microarray binders of probe aNog, primary screen, biochemical, biotinylated probe, 635/667 nm fluorescence (AID 1115); conditions: higher = more signal;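 further: probe is biotinylated aNog protein used at 0.15 µg/mL for 1 h at 4 C; z-score combines 667 nm fluorescence of each spot with its signal to noise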
[9] = target: Torsin-1A-interacting protein 1 (Homo sapiens) (UniProt Q5JTV8); experiment: LAP1 binders from COS7 cell lysate, primary screen, small-molecule microarray, 635/667 nm fluorescence (AID 1116); conditions: COS7-hLAP1 lysate binding, 635 nm fluorescence, higher = more signal
[10] = target: Alpha-bungarotoxin (Bungarus multicinctus) (UniProt P60615); experiment: alpha-bungarotoxin binders on microarray, profiling panel, artefact control for SMM control protein annotation, biochemical, small-molecule microarray, Alexa647 label, 635/667 nm fluorescence (AID 1117); conditions: alpha-BTX-A647 binding fluorescence, higher = more signal
Albumin (Bos taurus) = Albumin (Bos taurus) (UniProt P02769); experiment: bovine serum albumin binders on microarray, profiling panel, artefact control for SMM control protein annotation, biochemical, small-molecule microarray, Alexa647 label, 635/667 nm fluorescence (AID 1118); conditions: BSA-A647 binding, fluorescence 635 nm, higher = more signal;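 further: score merges 667 nm emission intensity and signal-to-noise per printed compound spot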
[11] = small-molecule microarray binders of probe aXIP, primary screen, biochemical, NeuroSMM set, 635/667 nm fluorescence (AID 1119); conditions: higher = more signal, called active from +8 up or from −8 down;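 further: probe is the protein aXip251-270 applied at 1 µg/mL to compound-printed slides; binding of probe to printed compounds measured as 667 nm fluorescence plus signal to noise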
[12] = small-molecule binders of probe aNOTCH3, primary screen, biochemical, small-molecule microarray, 635/667 nm fluorescence (AID 1120); conditions: higher = more signal;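 further: probe is a biotin-tagged antibody raised against NOTCH3 rather than NOTCH3 protein; score merges spot fluorescence near 667 nm with spot signal to noise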
[13] = small-molecule binders of probe aNOTCH2, primary screen, biochemical, small-molecule microarray, 635/667 nm fluorescence (AID 1121); conditions: higher = more signal;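 further: score merges feature fluorescence read at 667 nm with its signal to noise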
[14] = target: Carbonic anhydrase 2 (Homo sapiens) (UniProt P00918); experiment: CAII small-molecule binders, profiling panel, biochemical, small-molecule microarray, Alexa647-labelled CAII (AID 1122); conditions: CAII-A647 binding fluorescence, higher = more signal
[15] = COS7 lysate on small-molecule microarray, probe aHis, 635 nm (AID 1123); conditions: COS7 cell lysate, fluorescence, higher = more signal;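 further: z-score combines 667nm fluorescence intensity with signal-to-noise per printed compound spot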
[16] = compound binding in COS7 lysate, probe aLAP1, primary screen, cell lysate, small-molecule microarray (AID 1124); conditions: probe aLAP1, fluorescence, higher = more signal;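 further: lysate comes from COS7 cells expressing LAP1 and is applied at 0.3 µg/mL; score merges spot fluorescence near 667 nm with signal-to-noise over triplicate slides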
Sam68 (KHDRBS1) = experiment: Sam68 small-molecule binders, primary screen, biochemical, small-molecule microarray, 635 nm fluorescence (AID 1125); conditions: small-molecule microarray binding, higher = more signal;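 further: score merges 667 nm channel intensity with signal to noise over triplicate slides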
[17] = test system: Chordin-like protein 2 (CHRDL2); experiment: CHRDL2 small-molecule binders, primary screen, biochemical, small-molecule microarray, 635 nm fluorescence (AID 1126); conditions: small-molecule microarray binding, fluorescence 635 nm; higher = more signal;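 further: printed compound slides probed with Chrdl2 protein at 4 µg/mL for 1 h at 4 C; score merges 667 nm emission intensity with signal to noise over three replicate slides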
[18] = target: Concanavalin-A (Canavalia ensiformis) (UniProt P02866); experiment: ConA small-molecule binders, primary screen, artefact control for SMM control protein annotation, biochemical, small-molecule microarray, Alexa647 label, 635 nm (AID 1127); conditions: ConA-A647 binding fluorescence, higher = more signal;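 further: z combines 667 nm emission intensity with signal-to-noise across three replicate slides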
Concanavalin-A (Canavalia ensiformis), sequence (P02866 whole entry, looked up): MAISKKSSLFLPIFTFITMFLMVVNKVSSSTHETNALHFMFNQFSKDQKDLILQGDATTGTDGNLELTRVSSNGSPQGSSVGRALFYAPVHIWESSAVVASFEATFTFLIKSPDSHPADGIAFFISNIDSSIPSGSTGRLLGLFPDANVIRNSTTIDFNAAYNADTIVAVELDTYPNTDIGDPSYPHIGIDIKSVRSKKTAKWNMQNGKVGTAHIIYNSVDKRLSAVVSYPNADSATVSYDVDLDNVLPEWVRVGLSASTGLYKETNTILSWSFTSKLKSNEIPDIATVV

Alpha-bungarotoxin (Bungarus multicinctus), sequence (P60615 whole entry, looked up): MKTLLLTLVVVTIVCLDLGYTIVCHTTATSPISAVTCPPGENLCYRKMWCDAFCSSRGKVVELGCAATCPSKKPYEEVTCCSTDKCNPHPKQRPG
Left-right determination factor 2 (Homo sapiens), sequence (O00292 whole entry, looked up): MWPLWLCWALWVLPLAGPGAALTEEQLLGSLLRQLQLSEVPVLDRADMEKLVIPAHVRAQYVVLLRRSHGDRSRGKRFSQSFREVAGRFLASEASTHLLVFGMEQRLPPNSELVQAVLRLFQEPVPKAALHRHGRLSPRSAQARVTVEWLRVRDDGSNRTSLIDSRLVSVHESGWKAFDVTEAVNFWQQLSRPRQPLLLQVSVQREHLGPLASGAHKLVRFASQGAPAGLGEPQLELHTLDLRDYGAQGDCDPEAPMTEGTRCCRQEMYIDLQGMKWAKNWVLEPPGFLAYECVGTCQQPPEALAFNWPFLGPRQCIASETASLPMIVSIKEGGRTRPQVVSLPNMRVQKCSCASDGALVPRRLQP
Albumin (Bos taurus), sequence (P02769 whole entry, looked up): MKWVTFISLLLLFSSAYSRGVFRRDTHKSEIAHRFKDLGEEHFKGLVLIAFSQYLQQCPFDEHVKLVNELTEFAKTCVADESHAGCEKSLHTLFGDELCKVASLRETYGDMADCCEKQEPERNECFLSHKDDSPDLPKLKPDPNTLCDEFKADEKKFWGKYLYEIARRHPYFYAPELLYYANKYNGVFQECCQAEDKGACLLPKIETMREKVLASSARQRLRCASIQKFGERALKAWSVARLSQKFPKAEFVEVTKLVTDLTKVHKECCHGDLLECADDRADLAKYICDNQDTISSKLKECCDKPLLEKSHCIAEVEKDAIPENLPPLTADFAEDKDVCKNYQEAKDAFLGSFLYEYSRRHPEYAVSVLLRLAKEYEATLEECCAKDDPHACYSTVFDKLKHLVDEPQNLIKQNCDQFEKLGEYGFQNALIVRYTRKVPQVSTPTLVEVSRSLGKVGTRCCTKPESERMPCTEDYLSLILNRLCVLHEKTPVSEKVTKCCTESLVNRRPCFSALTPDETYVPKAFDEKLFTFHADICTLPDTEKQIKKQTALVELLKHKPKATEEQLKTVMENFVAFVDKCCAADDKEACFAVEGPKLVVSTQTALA
Torsin-1A-interacting protein 1 (Homo sapiens), sequence (Q5JTV8 whole entry, looked up): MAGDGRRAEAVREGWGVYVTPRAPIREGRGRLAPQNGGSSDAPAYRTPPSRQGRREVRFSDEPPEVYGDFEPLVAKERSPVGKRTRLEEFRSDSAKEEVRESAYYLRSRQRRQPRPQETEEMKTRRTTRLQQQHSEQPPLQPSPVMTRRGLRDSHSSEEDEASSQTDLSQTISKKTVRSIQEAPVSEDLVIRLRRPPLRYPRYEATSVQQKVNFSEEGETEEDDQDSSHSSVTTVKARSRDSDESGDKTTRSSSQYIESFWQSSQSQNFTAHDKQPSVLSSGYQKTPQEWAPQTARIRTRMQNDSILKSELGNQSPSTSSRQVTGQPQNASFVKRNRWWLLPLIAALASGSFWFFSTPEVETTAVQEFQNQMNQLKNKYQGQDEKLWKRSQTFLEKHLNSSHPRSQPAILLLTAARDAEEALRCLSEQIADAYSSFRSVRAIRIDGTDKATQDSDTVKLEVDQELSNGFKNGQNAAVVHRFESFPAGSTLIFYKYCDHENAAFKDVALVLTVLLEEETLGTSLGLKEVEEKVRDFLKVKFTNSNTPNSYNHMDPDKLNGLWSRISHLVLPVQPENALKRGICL

SMILES | composite z-score [1] | z-score [2] | composite z-score [3] | composite z-score [4] | composite z-score [5] | composite z-score [6] | composite z-score [7] | composite z-score [8] | composite z-score [9] | composite z-score [10] | composite z-score (Albumin (Bos taurus)) | composite Z-score [11] | composite z-score [12] | composite z-score [13] | composite z-score [14] | composite z-score [15] | composite z-score [16] | composite z-score (Sam68 (KHDRBS1)) | composite z-score [17] | composite z-score [18]
Cc1ccc(S[C@]2(C(=O)NCCN3CCOCC3)CC(=O)N(Cc3ccccc3C(F)(F)F)[C@@H]2c2ccc(CO)cc2I)cc1 | 0.323 | -1.64 | -1.49 | -0.69 | 0.116 | -0.0792 | -0.0866 | 0.0331 | -0.0897 | -0.529 | 0.274 | 0.139 (inactive) | -0.171 | -0.131 | 0.371 | 0.702 | 0.23 | 0.397 | -0.777 | -0.278
COC(=O)[C@@]1(Cc2ccc(F)cc2)[C@H]2c3cc(C(=O)N4CCCC4)n(CCc4c[nH]c5ccc(OC)cc45)c3C[C@H]2CN1C(=O)c1ccccc1 | 1.4 | -2.22 | 0.474 | 1.92 | 0.878 | 1.19 | 1.17 | 2.98 | 0.781 | 1.23 | 0.871 | 0.298 (inactive) | 1.43 | 0.849 | 0.313 | 2.33 | -0.143 | 0.929 | -0.0865 | 1.09
C=CCC(OC(C)=O)[C@@H]1[C@@H](N(Cc2cc3ccccc3o2)C(=O)Cc2ccc(F)cc2)c2cc(OCCCO)ccc2N1C(=O)c1ccc2ccccc2n1 (stereo not given in full) | -0.221 | 0.476 | -0.139 | -0.408 | -0.12 | 0.0179 | -0.426 | 0.14 | -0.103 | 0.222 | 0.124 | -0.16 (inactive) | -0.136 | -0.104 | -0.183 | 0.178 | 0.104 | -0.847 | 0.344 | -0.0002
CO[C@H]1O[C@H](CO)[C@@H](OC(=O)Nc2ccc(C(F)(F)F)cc2)[C@H](OC(=O)Nc2ccc3c(c2)OCO3)[C@H]1OC(=O)Nc1ccc2c(c1)OCO2 | 1.33 | -2.79 | 0.0746 | 1.84 | -0.367 | 0.0438 | 0.0437 | 0.925 | 2 | 0.648 | 0.72 | 1.42 (inactive) | 0.169 | 0.0062 | 0.767 | 2.67 | 0.59 | 1.3 | -0.146 | 1.14
CC(C)CNC(=O)[C@@]1(c2ccc([N+](=O)[O-])cc2)CC(=O)N(C2CCCCC2)[C@@H]1c1ccc(CO)cc1I | 1.11 | -2.3 | -0.609 | 0.779 | 0.379 | -0.0417 | -0.16 | -0.279 | 0.341 | 0.817 | 0.441 | 0.0911 (inactive) | -0.0598 | -0.0761 | 0.469 | 1.86 | 0.15 | 0.754 | -0.662 | 0.282
CN(C)CCCN1C(=O)[C@@]2(c3ccc([N+](=O)[O-])cc3)CC(=O)N(CC34CC5CC(CC(C5)C3)C4)[C@@H]2c2ccc(CO)cc21 | 0.869 | -1.49 | -0.741 | -0.301 | -0.828 | -0.152 | 0.111 | -0.302 | -0.301 | -0.0251 | -0.348 | -0.184 (inactive) | -0.208 | -0.0391 | 0.76 | 1.08 | 0.538 | 0.503 | -0.304 | 0.412
